Here are results for 15 molecules from the supplement of paper PMC6658780.

This experiment has as its system Escherichia coli ATCC BAA-2469. Kind of experiment: percent growth inhibition of drug + antibiotic vs DMSO control; higher = more growth inhibition. On the procedure:
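Prestwick drugs tested at 20 uM and 7 uM with an antibiotic at 0.125x MIC (16 mg/L when MIC >128 mg/L) against E. coli ATCC BAA-2469 (NDM-1) in CAMHB, 384-well plates, duplicate runs. Percent growth inhibition was computed from OD600 (24 h minus 0 h) relative to DMSO wells. Drug + DMSO-only wells are also given. […]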

Where [1] appears, read: antibiotic (0.125x MIC): ciprofloxacin, 7 µM.
[2] abbreviates: antibiotic (0.125x MIC): ciprofloxacin, 20 µM.
Where [3] appears, read: antibiotic (0.125x MIC): meropenem, 7 µM.
[4] abbreviates: antibiotic (0.125x MIC): meropenem, 20 µM.
[5] abbreviates: antibiotic (0.125x MIC): gentamicin, 7 µM.
The mark [6] stands for this setting: antibiotic (0.125x MIC): gentamicin, 20 µM.

Where a name gives a salt, the structure may show the parent alone. ± gives the standard deviation of the averaged measurements.

Consider `Cc1nnc(NS(=O)(=O)c2ccc(N)cc2)s1` [Sulfamethizole], for which the percent growth inhibition turned out to be 9.62 ± 10% under setting [1] and 4.47 ± 6% under setting [2].

In the case of `CC(=O)OC[C@H]1O[C@@H]([S-])[C@H](OC(C)=O)[C@@H](OC(C)=O)[C@@H]1OC(C)=O.CCP(CC)CC.[Au+]` [Auranofin], the percent growth inhibition reads like this: under setting [1], 9.1 ± 0.77%; under setting [2], 19.5 ± 6.6%; under setting [3], 7.8 ± 5.3%; under setting [4], 19.3 ± 14%.

In the case of `CN(C)c1ccc(O)c2c1C[C@H]1C[C@H]3[C@H](N(C)C)C(O)=C(C(N)=O)C(=O)[C@@]3(O)C(O)=C1C2=O` [Minocycline hydrochloride], the percent growth inhibition was 36.9 ± 6.3% under setting [1], 101 ± 3.3% under setting [2], 38.6 ± 5.5% under setting [5] and 84.6 ± 15% under setting [6].

As for `Nc1nc(F)nc2c1ncn2[C@@H]1O[C@H](CO)[C@@H](O)[C@@H]1O` [Fludarabine], the percent growth inhibition under setting [1] came to 36.5 ± 11%; the percent growth inhibition under setting [2] amounted to 58.8 ± 3.8%; the percent growth inhibition under setting [5] was 31.6 ± 1.3%; the percent growth inhibition under setting [6] worked out at 65.8 ± 12%; the percent growth inhibition under setting [3] is 28.2 ± 5.7%; the percent growth inhibition under setting [4] was found to be 64.4 ± 8%.

`O=C1NCCN1c1ncc([N+](=O)[O-])s1` [Niridazole]: the percent growth inhibition under setting [1] came to 45 ± 5.1%; the percent growth inhibition under setting [2] was determined as 86.8 ± 14%; the percent growth inhibition under setting [5] is 30.939 ± 0.024%; the percent growth inhibition under setting [6] worked out at 99.9 ± 3.3%; the percent growth inhibition under setting [3] was 42.4 ± 9.2%; the percent growth inhibition under setting [4] came out at 85.3 ± 15%.

In the case of `O=C1OCCN1/N=C/c1ccc([N+](=O)[O-])o1` [Furazolidone], the percent growth inhibition came to 102 ± 2.7% under setting [2], 113 ± 20% under setting [6] and 113 ± 20% under setting [4].

As to `Cc1c(N(C)C)c(=O)n(-c2ccccc2)n1C` [Amidopyrine], the percent growth inhibition under setting [5] came out at 0.636 ± 5.5%.

As to `C#C[C@]1(O)CC[C@H]2[C@@H]3CCC4=C(CCC(=O)C4)[C@H]3CC[C@@]21C` [Norethynodrel], the percent growth inhibition under setting [5] came to 4.39 ± 3.6%.

Turning to `OCCN1CCN(CCCN2c3ccccc3Sc3ccc(C(F)(F)F)cc32)CC1` [Fluphenazine dihydrochloride], the percent growth inhibition under setting [5] is 1.67 ± 0.74%.

Turning to `Nc1nnc(-c2cccc(Cl)c2Cl)c(N)n1` [Lamotrigine], the percent growth inhibition under setting [5] is 7.06 ± 4.8%.

For the molecule `CO[C@H]1/C=C/O[C@@]2(C)Oc3c(C)c(O)c4c(c3C2=O)C2=NC3(CCN(CC(C)C)CC3)NC2=C(NC(=O)/C(C)=C\C=C\[C@H](C)[C@H](O)[C@@H](C)[C@@H](O)[C@@H](C)[C@H](OC(C)=O)[C@@H]1C)C4=O` [Rifabutin], the percent growth inhibition is, setting by setting: under setting [5], 86.11 ± 0.8%; under setting [6], 114 ± 20%; under setting [3], 97.8 ± 1.9%; under setting [4], 111 ± 12%.

For `Cc1cc(/C=C/c2ccc3cc(N(C)C)ccc3[n+]2C)c(C)n1-c1ccccc1` [Pyrvinium pamoate], the percent growth inhibition worked out at 13.6 ± 14% under setting [5], 11.6 ± 17% under setting [3] and 18 ± 14% under setting [4].

For `Cc1c(OCC(F)(F)F)ccnc1C[S+]([O-])c1nc2ccccc2[nH]1` (stereo not given) [Lansoprazole], the percent growth inhibition under setting [6] was 12.5 ± 18%.

For `Clc1cccc(Cl)c1NC1=NCCN1` [Clonidine hydrochloride], under setting [6], the percent growth inhibition was -0.49 ± 2.6%.

As to `CCCCCCCCCCCCCCCC[N+](C)(C)CCN(Cc1ccc(OC)cc1)c1ncccn1` [Thonzonium bromide], the percent growth inhibition was -2.72 ± 5.5% under setting [3] and 34.1 ± 20% under setting [4].
